# Screening results as filed in PubChem.
# FMDV inh = blocks foot and mouth disease virus; AID 1159524; Potency, µM (doses to about 57.9 µM), for inactives: top-dose activity change, negative = inhibition, usual class: inhibitors; FMDV antiviral cell-based qHTS; 410,000 compounds, 1.2% hits; calls by dose curve; tested in HEK293T cells; note: read-out not given here; potency is the fitted concentration of half-maximal effect; nearly all actives have a fitted effect of over 45% in size
# HCMV antiviral = human cytomegalovirus inhibition | 410,000 compounds, 4.5% hits | AID 1259415 | activity change, negative = inhibition, % at 57.5 µM | HFF cells, HCMV-luciferase reporter, 72 h; active compounds read low; in the data active = activity change below about -60%; inconclusive = no clear call, values can overlap the other calls; inactive = above about -39%
#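 Screen run at 2 compound doses on HFFs infected with reporter HCMV, MOI 1 PFU/cell. Luciferase activity from cell lysates at 72 h post infection gave inhibition relative to buffer-only and Salinomycin wells.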
# HCV inh = inhibitors of hepatitis C virus infection; 340,000 compounds, 3.4% hits; Huh7.5.1 HCVcc-Cre infection, luciferase reporter, 44 h; Potency, µM (series often up to 41.8 µM), for inactives: at the top dose activity change, negative = inhibition, usual class: inhibitors; active = well fitted inhibition curve with a large enough effect; inconclusive = small, poorly fitted or top-dose-only effect, or another doubt; inactive = no such curve, though single readings can be large or run the other way; note: potency is the fitted concentration of half-maximal effect
#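 1,000 cells/well; 4 h culture; + compound; + HCVcc-Cre (~0.5 moi); 44 h; luciferase substrate, RT 15 min; read 15 sec.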
# Vaccinia mCherry = vaccinia inhibition (mCherry reporter). Vaccinia virus mCherry reporter infection, fluorescence. Potency, µM (titrated, usually from 36.5 µM), for the others: at the top dose activity change, negative = inhibition, actives largely listed as inhibitors. 310,000 compounds, 0.63% hits; calls by dose curve; tested in A549 cells; note: potency is the fitted concentration of half-maximal effect; nearly all actives have a fitted effect of over 35% in size
# VACV Venus inh = inhibitors of vaccinia virus (Venus reporter); Vaccinia virus Venus reporter expression, fluorescence; Potency, µM (top dose mostly 36.5 µM), without a hit: top-dose activity change, negative = inhibition, usual class: inhibitors; 330,000 compounds, 0.46% hits; AID 720580; calls by dose curve; tested in A549 cells; note: potency is the fitted concentration of half-maximal effect; nearly all actives have a fitted effect of over 30% in size
# * marks the source's active call; other numbers are inactive results; i = inactive; ? = inconclusive; · = no result given; [ ] = another dose, or the depositor's remark. In the library only some 7.3% were active in any assay of this set; here they are far more common. % is set by controls: 0 for no effect and ±100 for the full control effect.
SMILES,FMDV inh,HCMV antiviral,HCV inh,Vaccinia mCherry,VACV Venus inh
COCCNc1nc(Oc2cccc3ccccc23)c2sccc2n1,-23%,-9,·,i,-3%
CCN=C1S/C(=C\c2cn(C(C)=O)nc2-c2ccccc2)C(=O)N1CC,0%,20,10µM*,·,·
CC(CCc1ccccc1)NC(=O)COC(=O)c1ccc(S(C)(=O)=O)c([N+](=O)[O-])c1 (configuration not stated),?,-99*,?,?,?
Nc1nc(SCc2ccccc2)c2[nH]cnc2n1,-3%,52,9%,?,-29%
COc1c(F)c(F)cc2c(=O)c(C(=O)O)cn(C3CC3)c12,2%,-61*,16%,-6%,-11%
Cc1ccccc1Nc1ccc(S(=O)(=O)N2CCOCC2)cc1[N+](=O)[O-],-7%,3,-3%,-22%,-13%
O=C(Nc1ccc(Cl)c(S(=O)(=O)N2CCCCC2)c1)c1ccncc1,-34%,-77*,8.9µM*,-27%,-25%
O=c1[nH]nc(Sc2ncnc3sccc23)n1CCc1ccccc1,?,-95*,-29%,·,·
O=C(NCc1ccc2c(c1)OCO2)C1CCC(CNc2c(N3CCCC3)c(=O)c2=O)CC1 (configuration not stated),-4%,-84*,8%,3%,-6%
CCOC(=O)n1c(=O)n(C)c2ccc(Cl)cc21,-3%,-19,3.2µM*,i,-3%
CCCCc1c(-c2ccccc2Br)ncn1CCc1ccccc1OC,?,-93*,·,-14%,-20%
COc1ccccc1NC(=O)NC1CCCCCCC1,27%,?,-9%,-13%,-21%
COc1ccc(C(=O)Nc2cc(C(F)(F)F)ccc2-n2cnc3ccccc32)cc1,15%,-73*,5%,-9%,4%
O=C(NCc1cccnc1)Nc1cccc(C(F)(F)F)c1,6%,-70*,-7%,-14%,-10%
CCCCCn1ccc(=N)cc1,-6%,-73*,6.3µM*,·,?
COc1ccc(-n2nc([N+](=O)[O-])c(=NC3CCN(Cc4ccccc4)CC3)n2O)cc1,29%,-63*,?,?,?
Cc1ccsc1CN(C)CC(=O)Nc1cccc(S(=O)(=O)N(C)c2ccccc2)c1,-13%,?,?,-3%,-21%
CCN(Cc1ccccc1)S(=O)(=O)c1ccc(C(=O)N2CCN(c3nc4ccccc4s3)CC2)cc1,10µM*,-66*,10µM*,-22%,-23%
Cc1oc(-c2ccccc2F)nc1CS(=O)CC(=O)NCc1ccc(F)cc1 (configuration not stated),-24%,30,-4%,i,-13%
Cc1cc(NO)c(C(C)C)cc1N=O,22µM*,-65*,?,?,-22%
CCn1c(C(=O)N2CCC(C(=O)NCc3ccc4c(c3)OCO4)CC2)cc2sccc21,32µM*,6,?,11%,-12%
CC(C)COc1cccc(C(=O)Nc2ccc(N3CCOCC3)cc2N2CCOCC2)c1,-27%,?,7.9µM*,-13%,-10%
O=c1c2oc3ccccc3c2n(Cc2ccccc2F)c(=O)n1Cc1ccccc1,-13%,-12,·,-15%,-19%
O=C(Cc1ccc([N+](=O)[O-])cc1)NCCc1c[nH]c2ccccc12,·,5,·,·,·
CCc1nc(CN2CCN(c3ccc(C(F)(F)F)cn3)CC2)c(C)[nH]1,?,-20,10µM*,·,·
SMILES,FMDV inh,HCMV antiviral,HCV inh,Vaccinia mCherry,VACV Venus inh
COc1ccc(-c2cccc(CCC(=O)N3CCN(c4cc(C)ccc4C)CC3)c2)cc1,?,?,?,-5%,-4%
Cc1ccc(S(=O)(=O)CCC(=O)N(C)C2CCCCC2)cc1,18%,27,·,-13%,-1%
CCOC(=O)C1CCN(C(=O)CSc2cc(=O)n(CC)c3ccccc23)CC1,14%,6,11µM*,-4%,-18%
CC(C)N(C(=O)[C@H]1C[C@H](CC(=O)NCC23CC4CC(CC(C4)C2)C3)C(=O)N2CCc3c([nH]c4ccc(Cl)cc34)[C@]12C)C(C)C,?,-16,16µM*,?,13µM*
Cc1ccc(N)c(C)c1,0%,-21,-24%,i,-12%
Cc1ccccc1OCC(=O)Nc1cc(S(=O)(=O)N2CCCCC2)ccc1N1CCN(C)CC1,-23%,?,11µM*,?,?
COc1ccc(-c2nc(CSCC(=O)N3CCN(c4ccccc4)CC3)c(C)o2)cc1,35µM*,-65*,·,?,?
Cc1ccc(C(=O)Nc2ccc(S(=O)(=O)N(Cc3ccccc3)c3ccccc3)cc2)cc1,?,-18,·,?,-23%
COc1ccc2sc(N(CCCN(C)C)C(=O)c3ccc(C(=O)c4ccccc4)cc3)nc2c1,-17%,-3,?,-25%,?
C=CCSc1nc2sc3c(c2c(=O)n1-c1ccc(C)cc1)CCN(C)C3,-12%,-16,?,·,·
CCNC(=S)N=Nc1c(O)[nH]c2ccc(C(C)C)cc12,-24%,-66*,?,?,?
Cc1ccc(NC(=O)C2CCCN(c3nnc(C)c4c(C)n(-c5ccccc5)nc34)C2)cc1Cl (configuration not stated),-19%,-7,·,?,11µM*
Cc1cccc(C)c1NC(=O)CNC(=O)c1ccc(S(=O)(=O)NCc2ccco2)cc1,-3%,22,9%,·,·
COc1ccc(N2CC(NC(=O)/C=C\c3ccccc3)CC2=O)cc1OC (configuration not stated),-8%,-4,·,0%,3%
COc1ccc2c3c(n(C)c2c1)[C@@H](CO)N(C(=O)c1cnccn1)CC31CN(C(C)=O)C1,·,2,·,·,·
CCc1nc(NC(C)C)c2oc3ccccc3c2n1,-26%,-3,-29%,-13%[1.46 µM],-29%
CCCCNc1ccc(C(CC(N)=O)NC(=O)Cc2cccc3ccccc23)cc1[N+](=O)[O-] (configuration not stated),-16%,9,3%,-30%,-15%
CCCCOc1ccc(C(=O)N2CCC(C)CC2)cc1,40%,-28,7%,·,-13%
COc1ccc(O)cc1,-20%,14,0.79µM*,27%,21%
CC(O)(c1cccnc1)c1nc(/C=C/c2ccccc2)cs1 (configuration not stated),?,-83*,·,-24%,-11%
C(=C\CSc1nnnn1-c1ccccc1)/CSc1nnnn1-c1ccccc1,-7%,5,?,·,·
CCOc1ccc(CCNC(=O)c2cc3c(s2)-c2ccccc2OC3)cc1OCC,0%,?,·,-9%,3%
O=C(Nc1ccccc1)c1ccc(N2CCN(c3ccccn3)CC2)c(S(=O)(=O)N2CCOCC2)c1,-11%,-27,-7%,·,·
Cc1cccc(C(=O)Nc2cccc(C(=O)N/N=C/c3ccncc3)c2)c1,-18%,51,?,·,·
CCOc1ccc(CCNC(=O)c2ccc(CS(=O)(=O)Cc3ccccc3Cl)o2)cc1OCC,?,0,·,-18%,-9%
CC(=O)O[C@]1(C(C)=O)CC[C@H]2[C@@H]3C[C@H](C)C4=CC(=O)CC[C@]4(C)[C@H]3CC[C@@]21C,?,56,?,-6%,-21%
CC1(C(=O)O)CCC(C(=O)Nc2cccc(F)c2)C1(C)C (configuration not stated),-12%,-17,3%,i,-13%
